# PubChem BioAssay (Tox21)
# Records with an inconclusive call do not appear. Where a call stands in place of a potency, no number is given. Unmarked numbers belong to inactive results. Active and inactive are the calls of the source. Calls follow the shape of the dose curve; as a rule, active = well fitted curve in the direction sought with a large enough effect in the repeat runs; inconclusive = weak or mixed curves; inactive = no such curve, though single readings can be large; an effect the other way counts as inactive or inconclusive.
# How the values were obtained:
# [1] = biological target: Cytochrome P450 2C19 (Homo sapiens) (UniProt P33261); experiment: Cytochrome P450 Family 2 Subfamily C Member 19 (CYP2C19) small molecule antagonists: luciferase reporter qHTS assay (AID 1671197); also: nearly all actives have a fitted effect of over 65% in size; also: potency is read from the fitted curve at half-maximal effect; as to activity change, negative = inhibition: series mostly up to about 120 µM
# Summary of the method: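 Light output is proportional to CYP2C19 activity: proluciferin substrate is converted to luciferin, then detected by a luciferin detection reagent that also stops the 1 h, 37C NADPH-driven reaction. Ketoconazole serves as positive control.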
# [2] = biological target: Cytochrome P450 2C9 (Homo sapiens) (UniProt P11712); experiment: Cytochrome P450 Family 2 Subfamily C Member 9 (CYP2C9) small molecule antagonists: luciferase reporter qHTS assay (AID 1671198); also: nearly all actives have a fitted effect of over 50% in size; also: potency is read from the fitted curve at half-maximal effect; as to activity change, negative = inhibition: series mostly up to about 120 µM
# Summary of the method: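 Enzyme-substrate mix preincubated with compound 10 min at room temperature; reaction started with NADPH regeneration solution, 1 h 37C. Luminescent luciferin product read after 20 min detection reagent.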
# [3] = biological target: Voltage-gated inwardly rectifying potassium channel KCNH2 (Homo sapiens) (UniProt Q12809); experiment: Human Ether-a-go-go-Related Gene (hERG) channel small molecule antagonists: fluorescence cell-based qHTS assay (AID 1671200);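 also: hERG-expressing U2OS cells given a thallium stimulus after FluxOR II dye loading; series mostly up to about 77 µM; nearly all actives have a fitted effect of over 50% in size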
# Summary of the method: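 First, 1000 cells per well are seeded and cultured overnight at 37 C. Next, FluxOR II dye is loaded for 1 h at room temperature, protected from light. After 10 more minutes, stimulus is added and fluorescence is read.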
# [4] = biological target: Cytochrome P450 3A4 (Homo sapiens) (UniProt P08684); experiment: Cytochrome P450 Family 3 Subfamily A Member 4 (CYP3A4) small molecule antagonists: luciferase reporter qHTS assay (AID 1671201); also: series mostly up to about 120 µM; nearly all actives have a fitted effect of over 50% in size
# Summary of the method: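 Enzyme and proluciferin substrate are mixed with test chemicals for 10 min, then NADPH regeneration system drives turnover for 1 h at room temperature. A detection reagent halts the reaction; luminescence after 20 min gives relative activity.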
# [5] = biological target: Cytochrome P450 1A2 (Homo sapiens) (UniProt P05177); experiment: Cytochrome P450 Family 1 Subfamily A Member 2 (CYP1A2) small molecule antagonists: luciferase reporter qHTS assay (AID 1671199); also: potency is read from the fitted curve at half-maximal effect; nearly all actives have a fitted effect of over 50% in size
# Summary of the method: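 Inhibition of CYP1A2 conversion of proluciferin to luciferin, detected by luminescence. Reaction run 1 h at room temperature with NADPH regeneration after brief compound preincubation.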
# Sequence of Cytochrome P450 2C9 (Homo sapiens) (P11712 whole entry, looked up): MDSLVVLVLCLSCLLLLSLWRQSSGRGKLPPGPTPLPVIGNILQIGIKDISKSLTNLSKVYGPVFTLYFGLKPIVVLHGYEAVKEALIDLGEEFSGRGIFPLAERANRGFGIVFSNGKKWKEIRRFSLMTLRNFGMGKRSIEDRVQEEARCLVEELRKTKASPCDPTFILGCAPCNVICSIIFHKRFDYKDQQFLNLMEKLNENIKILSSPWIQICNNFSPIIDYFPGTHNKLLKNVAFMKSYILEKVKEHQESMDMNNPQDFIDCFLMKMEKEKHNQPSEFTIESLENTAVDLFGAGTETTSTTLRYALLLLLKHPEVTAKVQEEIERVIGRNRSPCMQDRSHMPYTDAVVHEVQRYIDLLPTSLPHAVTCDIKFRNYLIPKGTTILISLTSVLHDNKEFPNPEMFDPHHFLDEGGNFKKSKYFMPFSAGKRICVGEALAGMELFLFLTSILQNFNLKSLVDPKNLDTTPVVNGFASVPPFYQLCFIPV
# Sequence of Cytochrome P450 2C19 (Homo sapiens) (P33261 whole entry, looked up): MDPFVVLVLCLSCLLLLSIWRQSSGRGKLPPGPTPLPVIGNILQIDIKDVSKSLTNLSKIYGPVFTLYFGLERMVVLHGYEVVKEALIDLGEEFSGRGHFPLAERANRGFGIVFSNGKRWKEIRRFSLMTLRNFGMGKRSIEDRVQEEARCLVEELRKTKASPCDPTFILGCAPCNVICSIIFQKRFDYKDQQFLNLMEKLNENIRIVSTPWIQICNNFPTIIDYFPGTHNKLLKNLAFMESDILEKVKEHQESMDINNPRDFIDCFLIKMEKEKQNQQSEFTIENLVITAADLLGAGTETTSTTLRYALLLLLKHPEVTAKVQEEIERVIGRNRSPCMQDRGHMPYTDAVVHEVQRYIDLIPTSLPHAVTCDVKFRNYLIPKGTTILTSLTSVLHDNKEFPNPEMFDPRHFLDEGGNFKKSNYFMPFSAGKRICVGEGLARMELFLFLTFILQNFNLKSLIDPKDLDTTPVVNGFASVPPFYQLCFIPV
# Sequence of Cytochrome P450 3A4 (Homo sapiens) (P08684 whole entry, looked up): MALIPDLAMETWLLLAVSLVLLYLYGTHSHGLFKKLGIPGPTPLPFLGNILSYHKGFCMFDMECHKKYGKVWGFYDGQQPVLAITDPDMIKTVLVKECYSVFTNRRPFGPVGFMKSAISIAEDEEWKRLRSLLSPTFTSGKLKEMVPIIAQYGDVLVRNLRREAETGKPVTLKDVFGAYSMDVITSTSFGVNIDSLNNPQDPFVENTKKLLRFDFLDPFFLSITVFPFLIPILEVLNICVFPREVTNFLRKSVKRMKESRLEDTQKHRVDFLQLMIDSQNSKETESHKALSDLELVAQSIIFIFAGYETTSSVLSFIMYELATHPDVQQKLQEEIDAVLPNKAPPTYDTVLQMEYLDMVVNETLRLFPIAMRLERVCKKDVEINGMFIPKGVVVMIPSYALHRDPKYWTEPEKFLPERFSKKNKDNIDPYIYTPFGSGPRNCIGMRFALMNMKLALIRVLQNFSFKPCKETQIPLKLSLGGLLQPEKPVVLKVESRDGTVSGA
# Sequence of Voltage-gated inwardly rectifying potassium channel KCNH2 (Homo sapiens) (Q12809 whole entry, looked up): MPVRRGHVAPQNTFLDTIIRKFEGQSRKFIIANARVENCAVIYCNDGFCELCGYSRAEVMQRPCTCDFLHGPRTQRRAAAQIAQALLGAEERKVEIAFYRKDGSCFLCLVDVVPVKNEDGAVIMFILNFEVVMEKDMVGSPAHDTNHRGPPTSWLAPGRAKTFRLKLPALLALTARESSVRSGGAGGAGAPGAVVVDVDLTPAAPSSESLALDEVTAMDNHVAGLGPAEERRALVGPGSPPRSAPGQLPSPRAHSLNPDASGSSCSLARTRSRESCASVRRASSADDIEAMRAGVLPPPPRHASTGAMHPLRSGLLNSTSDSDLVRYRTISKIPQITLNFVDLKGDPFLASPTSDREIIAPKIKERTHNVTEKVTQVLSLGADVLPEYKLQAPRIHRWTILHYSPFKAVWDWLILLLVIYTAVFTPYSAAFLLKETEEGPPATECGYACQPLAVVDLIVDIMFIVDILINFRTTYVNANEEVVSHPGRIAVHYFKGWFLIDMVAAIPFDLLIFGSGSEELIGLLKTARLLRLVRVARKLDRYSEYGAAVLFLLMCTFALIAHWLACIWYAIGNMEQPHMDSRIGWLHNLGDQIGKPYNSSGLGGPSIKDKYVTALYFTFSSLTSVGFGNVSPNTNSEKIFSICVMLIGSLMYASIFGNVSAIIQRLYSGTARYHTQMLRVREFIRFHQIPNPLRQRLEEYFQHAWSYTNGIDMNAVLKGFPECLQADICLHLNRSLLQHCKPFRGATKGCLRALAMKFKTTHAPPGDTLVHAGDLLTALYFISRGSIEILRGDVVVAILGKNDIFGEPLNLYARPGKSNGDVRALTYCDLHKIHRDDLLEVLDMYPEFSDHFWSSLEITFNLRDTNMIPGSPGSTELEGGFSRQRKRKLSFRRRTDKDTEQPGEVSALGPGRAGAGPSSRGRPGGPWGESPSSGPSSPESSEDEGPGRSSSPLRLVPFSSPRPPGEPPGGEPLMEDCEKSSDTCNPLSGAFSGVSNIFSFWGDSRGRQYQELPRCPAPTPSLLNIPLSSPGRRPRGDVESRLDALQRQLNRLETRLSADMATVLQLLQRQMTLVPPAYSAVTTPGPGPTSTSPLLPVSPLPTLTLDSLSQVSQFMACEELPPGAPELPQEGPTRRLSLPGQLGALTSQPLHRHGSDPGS
# Sequence of Cytochrome P450 1A2 (Homo sapiens) (P05177 whole entry, looked up): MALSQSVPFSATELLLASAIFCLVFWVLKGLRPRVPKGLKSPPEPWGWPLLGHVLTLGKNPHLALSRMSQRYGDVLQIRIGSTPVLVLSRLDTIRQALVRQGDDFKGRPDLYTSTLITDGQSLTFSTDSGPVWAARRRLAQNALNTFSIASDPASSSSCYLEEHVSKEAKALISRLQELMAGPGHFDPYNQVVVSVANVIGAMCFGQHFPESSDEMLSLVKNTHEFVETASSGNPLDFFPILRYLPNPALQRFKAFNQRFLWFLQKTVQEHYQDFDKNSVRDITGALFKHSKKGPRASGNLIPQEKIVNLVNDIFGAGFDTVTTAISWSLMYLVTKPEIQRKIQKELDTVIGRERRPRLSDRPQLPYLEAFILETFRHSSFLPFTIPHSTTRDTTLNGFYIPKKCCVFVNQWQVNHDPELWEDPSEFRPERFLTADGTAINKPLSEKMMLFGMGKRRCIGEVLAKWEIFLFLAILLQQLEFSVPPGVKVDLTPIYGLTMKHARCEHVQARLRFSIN
smiles,measurement,setting,value
COc1cc(C=O)ccc1OC(=O)C(C)C,Potency,[1],39.9 µM (active)
same,Potency,[2],35.6 µM (active)
same,Potency,[3],inactive
same,Potency,[4],inactive
CCOC(=O)CC#N,Potency,[1],39.5 µM (active)
same,Potency,[3],inactive
same,Potency,[4],inactive
CCCCC/C=C/CC(=O)OC,Potency,[1],inactive
same,Potency,[2],inactive
same,Potency,[3],inactive
same,Potency,[4],inactive
CCOC(=O)CCCCCCCCC(=O)OCC,Potency,[2],31.7 µM (active)
same,Potency,[3],inactive
same,Potency,[4],inactive
c1ccc(CNc2ncnc3nc[nH]c23)cc1,Potency,[3],inactive
O=CO,"activity change, negative = inhibition",[3],-0.636% [at 6.97 µM]
Cc1cccc(C(=O)O)c1[N+](=O)[O-],Potency,[1],inactive
same,Potency,[5],63.4 µM (active)
same,Potency,[3],inactive
C=COCCOCCOC=C,Potency,[1],inactive
same,Potency,[2],inactive
same,Potency,[3],inactive
same,Potency,[4],inactive
